# Test results reported in PubChem BioAssay (NCATS).
# “And” between values parts separate entries of the source, which are not always exact repeats. Identical values can stand only once. Results filed as inconclusive are left out. A call without a number means that no potency is given here. The source made the active and inactive calls. Unless noted, calls come from the whole dose curve; as a rule, active = well fitted curve in the direction sought with a large enough effect; inconclusive = small, poorly fitted or top-dose-only effect, or another doubt; inactive = no such curve, though single readings can be large; an effect the other way counts as inactive or inconclusive.
# What was measured:
# [1] = AP1 Signaling Pathway (AID 357; active = well fitted curve in either direction with a large enough effect, not every such curve was filed as active;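 note: ME-180 reporter cells stimulated with EGF at its EC50 level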); conditions: ME-180 AP-1-bla reporter, EGF-induced, beta-lactamase ratio, 5 h; at 38 µM (top of the series)
# Procedure, shortened: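 Cells are seeded overnight, exposed to compound titrations and an EC50 level of EGF for 5 hours at 37 °C, then loaded with CCF4 dye for 2.5 hours. Beta-lactamase activity under the AP-1 element is read as a blue/green ratio.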
# [2] = target: Cytochrome P450 1A2 (Homo sapiens) (UniProt P05177); test: p450-cyp1a2 (AID 410; calls by dose curve)
# Sequence of Cytochrome P450 1A2 (Homo sapiens) (P05177 whole entry, looked up): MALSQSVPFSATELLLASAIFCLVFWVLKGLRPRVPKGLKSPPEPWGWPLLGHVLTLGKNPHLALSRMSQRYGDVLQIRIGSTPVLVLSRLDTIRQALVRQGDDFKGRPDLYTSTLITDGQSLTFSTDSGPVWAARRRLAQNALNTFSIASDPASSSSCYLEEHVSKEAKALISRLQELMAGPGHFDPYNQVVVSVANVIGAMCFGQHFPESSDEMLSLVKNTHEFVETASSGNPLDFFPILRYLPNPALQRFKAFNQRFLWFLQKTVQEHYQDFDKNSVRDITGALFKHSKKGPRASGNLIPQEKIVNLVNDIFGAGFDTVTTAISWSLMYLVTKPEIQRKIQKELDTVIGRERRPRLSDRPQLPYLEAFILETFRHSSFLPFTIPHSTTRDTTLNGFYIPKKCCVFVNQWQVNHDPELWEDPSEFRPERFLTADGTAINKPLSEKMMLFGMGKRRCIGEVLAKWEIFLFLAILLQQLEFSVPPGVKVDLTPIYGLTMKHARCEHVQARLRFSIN
# Procedure, shortened: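 Luminescent readout of luciferin formed from Luciferin-ME by human CYP1A2; data normalized against complete inhibition by 57 uM furafylline. Enzyme 20nM, substrate 100uM at Km, 100mM KPO4 buffer, 60 min reaction at room temperature.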
# [3] = NFAT Signaling Pathway (AID 444; active = well fitted curve in either direction with a large enough effect, not every such curve was filed as active;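 note: carbachol stimulus at about its EC50 of 1 µM final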); conditions: Jurkat NFAT-bla M1, carbachol, beta-lactamase ratio, 5 h; at 38 µM (top of the series)
# Procedure, shortened: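 Jurkat cells carrying an NFAT-driven β-lactamase reporter and co-transfected muscarinic M1 receptor were treated with compound plus carbachol (1 uM final, an EC50 level) for 5 h at 37 °C. CCF4 loading followed for 1 h at RT; 460/530 nm ratio gave %activity.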
# [4] = Stat Signaling Pathway (AID 446; active = well fitted curve in either direction with a large enough effect, not every such curve was filed as active;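 note: ME-180 cervical cancer cells given 40 pM IL-6 alongside compound; SIE-controlled beta-lactamase reporter measured as 460/530 nm FRET emission ratio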); conditions: ME-180 SIE beta-lactamase reporter, IL-6 stimulated, 5 h; at 38 µM (top of the series)
# Procedure, shortened: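 Screening format detects activators and inhibitors alike: ME-180 SIE-bla cells stimulated at 40 pM IL-6 for 5 hrs with compound, then dual-emission beta-lactamase read at 405 nm excitation.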
# [5] = target: Glucocorticoid receptor (Homo sapiens) (UniProt P04150); test: GR-GFP Redistribution (AID 450;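 active = compounds whose dose series gives a full or clear partial fitted curve of increased nuclear translocation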; note: potency is the fitted concentration of half-maximal effect); conditions: U2OS GR-GFP nuclear translocation, laser cytometry, 2 h
# Sequence of Glucocorticoid receptor (Homo sapiens) (P04150 whole entry, looked up, the tested form may be a part): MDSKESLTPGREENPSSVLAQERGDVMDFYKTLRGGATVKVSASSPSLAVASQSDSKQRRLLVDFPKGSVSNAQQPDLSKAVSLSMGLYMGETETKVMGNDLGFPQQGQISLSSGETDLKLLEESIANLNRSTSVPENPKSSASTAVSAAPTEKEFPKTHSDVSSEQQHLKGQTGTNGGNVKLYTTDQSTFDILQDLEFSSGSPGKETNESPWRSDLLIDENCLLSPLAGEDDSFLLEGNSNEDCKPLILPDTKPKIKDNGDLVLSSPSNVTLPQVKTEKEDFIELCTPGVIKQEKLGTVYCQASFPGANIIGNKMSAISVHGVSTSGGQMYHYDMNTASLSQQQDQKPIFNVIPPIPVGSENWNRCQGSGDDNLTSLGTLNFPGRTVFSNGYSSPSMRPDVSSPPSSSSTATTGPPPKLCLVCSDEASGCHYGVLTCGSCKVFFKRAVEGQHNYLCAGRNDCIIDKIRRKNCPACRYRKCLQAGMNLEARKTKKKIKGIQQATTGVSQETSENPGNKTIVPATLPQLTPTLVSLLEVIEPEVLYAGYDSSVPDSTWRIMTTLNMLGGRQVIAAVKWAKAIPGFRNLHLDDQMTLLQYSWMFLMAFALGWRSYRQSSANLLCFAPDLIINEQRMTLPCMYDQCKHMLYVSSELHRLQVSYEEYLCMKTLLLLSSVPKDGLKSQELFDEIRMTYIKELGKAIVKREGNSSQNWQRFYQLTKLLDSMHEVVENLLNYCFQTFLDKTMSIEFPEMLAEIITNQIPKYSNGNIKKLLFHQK
# [6] = target: Glucocorticoid receptor (Homo sapiens) (UniProt P04150); test: GR-EFC Redistribution (AID 451; calls by dose curve; note: potency is the fitted concentration of half-maximal effect); conditions: CHO-K1 GR-EFC translocation, beta-gal luminescence, 2 h
# Procedure, shortened: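 CHO-K1 cells stably expressing nuclear-localized β-gal enzyme acceptor and GR fused C-terminally to the enzyme donor fragment; ligand-driven nuclear translocation restores β-gal by complementation. Compounds titrated up to 46 uM final, 2 h at 37 °C; luminescence read.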
# [7] = target: Mitogen-activated protein kinase 10 (Mus musculus) (UniProt Q61831); test: JNK3 AlphaScreen Assay (AID 530; active = well fitted curve in either direction with a large enough effect, not every such curve was filed as active;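 note: kinase came from lysate of stimulated human HepG2 cells; signal reports phosphorylation of biotinylated GST-cJun 1-79 at Ser73 with 10 µM ATP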)
# Procedure, shortened: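 Inhibitors reduce antibody binding to phosphorylated biotin-cJun, lowering AlphaScreen luminescence. Lysates from HepG2 cells pre-activated by IL-1beta plus TNF-alpha supplied JNK3; compounds were titrated.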
# [8] = target: 3',5'-cyclic-AMP phosphodiesterase 4B (Homo sapiens) (UniProt Q07343); test: qHTS Assay for Inhibitors of PDE-IV (AID 607; active = well fitted activation curve with a large enough effect in the main read-out, with a control signal flat, not every such curve was filed as active)
# Sequence of 3',5'-cyclic-AMP phosphodiesterase 4B (Homo sapiens) (Q07343 whole entry, looked up): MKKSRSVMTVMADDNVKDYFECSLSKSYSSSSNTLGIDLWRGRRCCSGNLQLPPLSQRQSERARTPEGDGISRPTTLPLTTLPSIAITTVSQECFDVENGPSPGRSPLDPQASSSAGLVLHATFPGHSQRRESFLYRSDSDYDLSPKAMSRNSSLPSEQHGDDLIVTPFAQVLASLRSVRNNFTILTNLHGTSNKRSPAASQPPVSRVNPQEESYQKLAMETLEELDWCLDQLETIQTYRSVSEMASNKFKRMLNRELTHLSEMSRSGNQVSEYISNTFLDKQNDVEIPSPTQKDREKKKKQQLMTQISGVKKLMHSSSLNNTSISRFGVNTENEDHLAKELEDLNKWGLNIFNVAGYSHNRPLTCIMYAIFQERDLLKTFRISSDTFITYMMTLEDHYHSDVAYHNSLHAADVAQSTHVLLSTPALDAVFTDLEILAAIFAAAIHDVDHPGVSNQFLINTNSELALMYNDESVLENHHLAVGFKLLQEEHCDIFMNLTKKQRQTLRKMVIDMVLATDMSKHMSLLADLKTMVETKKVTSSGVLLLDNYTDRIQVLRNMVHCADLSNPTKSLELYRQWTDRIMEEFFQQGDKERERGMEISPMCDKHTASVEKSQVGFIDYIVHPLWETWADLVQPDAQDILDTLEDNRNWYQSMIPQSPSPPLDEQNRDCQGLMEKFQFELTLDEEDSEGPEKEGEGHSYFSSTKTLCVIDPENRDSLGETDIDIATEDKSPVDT
# Procedure, shortened: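 The readout is membrane depolarisation from a cAMP-sensing CNG channel, detected with a potential dye at ex 535/em 590. Cells were HEK293-derived (endogenous PDE-IV) at 1000 cells/well, titrated up to 22.9 uM final.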
# [9] = target: Guanine nucleotide-binding protein G(i) subunit alpha-1 (Homo sapiens) (UniProt P63096); test: qHTS Assay for Inhibitors of RGS12 GoLoco Motif Activity (Green Fluorophore) (AID 879);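 note: negative values mean loss of peptide binding seen as reduced polarization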
# Procedure, shortened: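 Fluorescence polarization assay: 50 nM Gαi1 with 10 nM FITC-labeled RGS12 GoLoco peptide in 10 mM Tris pH 7.5, 150 mM NaCl, 0.1 mM GDP, 0.05% NP40, 10 min at room temperature with compound.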
# [10] = target: Cytochrome P450 2C9 (Homo sapiens) (UniProt P11712); test: qHTS Assay for Inhibitors and Substrates of Cytochrome P450 2C9 (AID 883); note: potency is the fitted concentration of half-maximal effect; nearly all actives have a fitted effect of over 60% in size
# Procedure, shortened: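 Human CYP2C9 (10nM) hydroxylated Luciferin-H (100uM, at its KM) to luciferin in 25mM KPO4. Compound was preincubated 10 min at 37C, then NADPH regeneration started a 60 min reaction at 37C. Luminescence was read after detection reagent, normalized to 57uM sulphaphenazole.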
# [11] = target: Cytochrome P450 3A4 (Homo sapiens) (UniProt P08684); test: qHTS Assay for Inhibitors and Substrates of Cytochrome P450 3A4 (AID 884); note: potency is the fitted concentration of half-maximal effect; nearly all actives have a fitted effect of over 50% in size
# Sequence of Cytochrome P450 3A4 (Homo sapiens) (P08684 whole entry, looked up): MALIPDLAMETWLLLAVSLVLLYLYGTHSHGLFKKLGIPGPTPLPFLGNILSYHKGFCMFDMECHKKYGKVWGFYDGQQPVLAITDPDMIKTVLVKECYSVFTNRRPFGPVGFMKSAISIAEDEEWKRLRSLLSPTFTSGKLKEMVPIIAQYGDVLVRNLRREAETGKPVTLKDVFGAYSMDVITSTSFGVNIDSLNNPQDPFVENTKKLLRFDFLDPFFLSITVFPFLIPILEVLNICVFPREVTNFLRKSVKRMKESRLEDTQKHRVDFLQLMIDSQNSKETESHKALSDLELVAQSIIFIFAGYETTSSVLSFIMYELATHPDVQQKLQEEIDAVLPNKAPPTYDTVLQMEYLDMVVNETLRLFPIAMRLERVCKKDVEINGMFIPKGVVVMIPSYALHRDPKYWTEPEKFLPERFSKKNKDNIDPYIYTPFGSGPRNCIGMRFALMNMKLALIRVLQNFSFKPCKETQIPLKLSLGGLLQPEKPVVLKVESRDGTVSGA
# Procedure, shortened: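 20 nM human CYP3A4 with 25 uM Luciferin-PPXE (at KM) in 200 mM KPO4, preincubated 10 min with compound; NADPH regeneration started a 60 min RT reaction. Luciferin detected by luminescence, normalized to 57 uM ketoconazole as full inhibition.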
# [12] = target: Cytochrome P450 3A4 (Homo sapiens) (UniProt P08684); test: qHTS Assay for Activators of Cytochrome P450 3A4 (AID 885); note: nearly all actives have a fitted effect of over 65% in size
# Procedure, shortened: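 Steps: enzyme/substrate mix dispensed; compound added, 10 min RT; NADPH regeneration solution added, 60 min RT; luciferin detection buffer stops reaction; 20 min later luminescence measured.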
# [13] = qHTS Assay for Identification of Small Molecule Antagonists for NFkB Signaling Pathway (AID 895; active = well fitted inhibition curve with a large enough effect in the signal ratio, with a control signal flat, not every such curve was filed as active; the % refers to the signal ratio)
# Procedure, shortened: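 NFkB-bla ME-180 cervical carcinoma cells with beta-lactamase reporter under NFkB response element; compounds added, then TNF alpha at 10 pM final (EC50), 5 h at 37 C. LiveBLAzer substrate 2 h, room temperature; emission 460/530 nm at 405 nm excitation.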
# [14] = qHTS Assay for Identification of Small Molecule Agonists for Thrombopoietin (TPO) Signaling Pathway (AID 917)
# Procedure, shortened: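 IL-3-dependent murine pro-B Ba/F3 cells, stably transfected with human TPO receptor and GpIIb-promoter luciferase, are incubated 24 hrs at 37 C with test compound and 26 pM TPO; luciferase signal is read after 10 min at room temperature.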
# [15] = target: Muscarinic acetylcholine receptor M1 (Rattus norvegicus) (UniProt P08482); test: qHTS Assay for Antagonists of Acetylcholine Muscarinic M1 Receptor: Measurement of IP-One Response (AID 944); note: nearly all actives have a fitted effect of over 75% in size
# Sequence of Muscarinic acetylcholine receptor M1 (Rattus norvegicus) (P08482 whole entry, looked up): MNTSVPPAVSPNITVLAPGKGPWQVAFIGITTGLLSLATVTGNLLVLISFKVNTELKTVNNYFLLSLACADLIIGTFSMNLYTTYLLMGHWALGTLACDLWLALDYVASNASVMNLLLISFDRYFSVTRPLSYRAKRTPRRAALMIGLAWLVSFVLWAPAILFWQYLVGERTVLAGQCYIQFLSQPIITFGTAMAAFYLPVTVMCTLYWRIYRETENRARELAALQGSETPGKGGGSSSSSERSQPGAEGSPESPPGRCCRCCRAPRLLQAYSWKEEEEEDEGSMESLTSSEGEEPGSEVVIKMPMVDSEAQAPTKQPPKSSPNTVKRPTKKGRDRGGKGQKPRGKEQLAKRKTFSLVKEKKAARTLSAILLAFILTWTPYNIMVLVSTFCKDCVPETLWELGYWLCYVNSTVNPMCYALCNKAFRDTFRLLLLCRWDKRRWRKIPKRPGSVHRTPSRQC
# Procedure, shortened: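 M1-CHO (rat), 2000 cells/well, overnight recovery; cpd 10 min; carbachol EC80 (200 nM), 30 min, HEPES buffer + 50 mM LiCl pH 7.4; IP-One HTRF, Ex 337, Em 620/665 nm.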
# [16] = target: Pyruvate kinase (Leishmania mexicana) (UniProt Q27686); test: qHTS Validation Assay for Inhibitors of Leishmania Mexicana Pyruvate Kinase (AID 945)
# Sequence of Pyruvate kinase (Leishmania mexicana) (Q27686 2-499 E452W): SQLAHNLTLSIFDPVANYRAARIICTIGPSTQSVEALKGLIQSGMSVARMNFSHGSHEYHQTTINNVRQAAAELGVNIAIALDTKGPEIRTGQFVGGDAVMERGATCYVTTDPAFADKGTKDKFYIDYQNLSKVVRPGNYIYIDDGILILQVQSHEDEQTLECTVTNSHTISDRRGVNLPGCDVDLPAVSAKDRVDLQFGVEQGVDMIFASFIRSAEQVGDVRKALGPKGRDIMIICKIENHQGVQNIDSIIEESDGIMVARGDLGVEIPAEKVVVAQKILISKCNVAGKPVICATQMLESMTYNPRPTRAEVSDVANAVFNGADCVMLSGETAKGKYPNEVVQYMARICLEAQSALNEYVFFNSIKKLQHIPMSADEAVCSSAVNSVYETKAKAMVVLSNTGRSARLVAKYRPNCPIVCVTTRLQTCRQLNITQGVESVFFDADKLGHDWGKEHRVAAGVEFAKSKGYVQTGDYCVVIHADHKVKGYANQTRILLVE
# Procedure, shortened: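 Luminescent ATP detection (PKLight) after a 1 h room-temperature reaction of 0.2 nM LmPYK E451W mutant with 0.5 mM PEP and 0.1 mM ADP at pH 7.2. Activity is normalized to DMSO-only control wells.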
# [17] = target: Pyruvate kinase PKM (Homo sapiens) (UniProt P14618); test: qHTS Assay for Activators of Human Muscle Pyruvate Kinase (AID 954; active = well fitted curve in the direction sought with a large enough effect, not every such curve was filed as active)
# Procedure, shortened: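 Reaction: 0.1 nM purified PKM2 with 0.5 mM phosphoenolpyruvate and 0.1 mM ADP, room temperature, 1 h. Readout: luciferase-based ATP luminescence after stop reagent. Activators judged against a 0.3 nM enzyme column.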
# [18] = target: Alpha-galactosidase A (Homo sapiens) (UniProt P06280); test: Counterscreen for Glucocerebrosidase Inhibitors: qHTS Assay for Human alpha-Galactosidase at pH 4.5 (AID 992)
# Procedure, shortened: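 Concentration-response curves (0.7 nM to 77 uM final) were modeled with the Hill equation to give AC50. Reactions: 2 nM enzyme, 80 uM fluorogenic alpha-galactoside, pH 4.5 citric acid buffer, 20 min, room temperature.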
# [19] = target: alpha-glucosidase (Oryza sativa, rice) (UniProt Q653V4); test: Counterscreen for Glucocerebrosidase Inhibitors: qHTS Assay for Rice alpha-Glucosidase at pH 5.0 (AID 997)
# Procedure, shortened: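 Rice alpha-glucosidase (4 nM final) with 400 uM 4-methylumbelliferyl-alpha-D-glucopyranoside in citrate buffer pH 5.0, 20 min at room temperature, stopped at pH 10; fluorescence 365/440 nm, compounds 0.7 nM–77 uM, AC50 from Hill fits.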
# [20] = qHTS Assay for Lipid Storage Modulators (AID 1519; calls by dose curve); conditions: Drosophila S3 cells, BODIPY lipid droplet/cell ratio, laser cytometry, cells loaded with oleic acid; for activity change, negative = inhibition: at 57.5 µM (top of the series)
# Procedure, shortened: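 Cells seeded at 5,000 per well were treated with compounds over a concentration series and loaded with oleic acid (400 uM, as added). Lipid droplet fluorescence (488 nm excitation, 500-530 nm channel) was read by laser-scanning cytometry and normalized to 20 uM Triacsin C.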
# [21] = target: DNA dC->dU-editing enzyme APOBEC-3G (Homo sapiens) (UniProt Q9HC16); test: qHTS for inhibitors of Vif-A3G interactions: Validation (AID 588379)
# Sequence of DNA dC->dU-editing enzyme APOBEC-3G (Homo sapiens) (Q9HC16 whole entry, looked up): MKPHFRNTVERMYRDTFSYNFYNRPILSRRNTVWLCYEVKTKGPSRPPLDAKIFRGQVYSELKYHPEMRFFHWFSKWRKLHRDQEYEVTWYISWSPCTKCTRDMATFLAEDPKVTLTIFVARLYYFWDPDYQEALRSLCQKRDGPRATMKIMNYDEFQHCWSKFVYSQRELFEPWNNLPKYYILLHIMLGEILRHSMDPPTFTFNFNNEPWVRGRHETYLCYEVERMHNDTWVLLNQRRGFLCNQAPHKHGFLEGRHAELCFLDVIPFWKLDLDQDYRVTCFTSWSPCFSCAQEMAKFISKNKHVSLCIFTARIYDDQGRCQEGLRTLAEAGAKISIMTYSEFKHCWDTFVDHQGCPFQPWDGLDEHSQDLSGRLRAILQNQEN
# Procedure, shortened: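 HeLa cells stably expressing Vif and A3G-eYFP, 700 cells/well, incubated overnight at 37 deg C, then exposed to compound overnight at 37 deg C. Inhibition of Vif-mediated degradation read as increased yellow fluorescence (Ex 488/Em 500-530) by laser-scanning cytometry.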
# [22] = test system: Zika virus NS2B-NS3 protease; test: Primary screen GU AMC qHTS for Zika virus inhibitors (AID 1347154); note: nearly all actives have a fitted effect of over 70% in size
# Procedure, shortened: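 Unlinked Zika NS2B hydrophilic domain/NS3 protease domain noncovalent complex (25 nM final) in 10 mM Tris-HCl pH 8.0, 0.01% Tween 20, with AMC peptide substrate. Fluorescence (ex 340, em 450 nm) change over 15 min, room temperature; percent inhibition fitted to 4-parameter Hill equation.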
# [23] = Primary qHTS for small molecule stabilizers of the endoplasmic reticulum resident proteome: Secreted ER Calcium Modulated Protein (SERCaMP) assay (AID 1508630)
# Procedure, shortened: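 GLuc-SERCaMP-expressing SH-SY5Y cells, pretreated 16 h with compound, are challenged with thapsigargin to empty ER calcium stores; after 4 h, coelenterazine is added directly to the medium and luminescence is imaged.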
# [24] = target: Rap guanine nucleotide exchange factor 3 (Homo sapiens) (UniProt O95398); test: Confirmatory qHTS for antagonist of cAMP-regulated guanine nucleotide exchange factor 3 (EPAC1) (AID 1645880); note: nearly all actives have a fitted effect of over 55% in size
# Sequence of Rap guanine nucleotide exchange factor 3 (Homo sapiens) (O95398 whole entry, looked up): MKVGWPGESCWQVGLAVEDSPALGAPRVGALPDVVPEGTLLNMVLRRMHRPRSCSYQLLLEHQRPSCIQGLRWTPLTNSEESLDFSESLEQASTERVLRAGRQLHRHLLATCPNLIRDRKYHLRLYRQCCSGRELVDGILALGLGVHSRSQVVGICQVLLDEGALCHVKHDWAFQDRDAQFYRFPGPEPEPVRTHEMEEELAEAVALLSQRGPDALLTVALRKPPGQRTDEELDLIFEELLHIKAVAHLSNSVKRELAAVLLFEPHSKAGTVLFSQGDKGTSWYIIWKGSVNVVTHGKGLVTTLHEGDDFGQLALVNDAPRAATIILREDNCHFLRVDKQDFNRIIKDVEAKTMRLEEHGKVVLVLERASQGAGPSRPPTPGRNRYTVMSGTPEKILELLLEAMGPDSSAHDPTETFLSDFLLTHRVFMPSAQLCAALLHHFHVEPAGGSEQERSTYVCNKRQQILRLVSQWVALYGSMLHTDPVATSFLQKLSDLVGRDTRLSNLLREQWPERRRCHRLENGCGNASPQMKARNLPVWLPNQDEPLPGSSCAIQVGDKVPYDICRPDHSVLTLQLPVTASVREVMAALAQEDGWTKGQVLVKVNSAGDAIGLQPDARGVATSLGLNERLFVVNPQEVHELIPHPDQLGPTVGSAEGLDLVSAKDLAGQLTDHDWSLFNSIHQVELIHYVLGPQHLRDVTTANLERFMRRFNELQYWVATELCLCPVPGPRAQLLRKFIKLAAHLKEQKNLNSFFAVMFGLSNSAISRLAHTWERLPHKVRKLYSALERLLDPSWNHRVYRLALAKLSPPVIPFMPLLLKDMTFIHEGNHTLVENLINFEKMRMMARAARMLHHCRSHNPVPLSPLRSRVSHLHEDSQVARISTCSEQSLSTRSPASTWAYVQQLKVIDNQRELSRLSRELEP
# Procedure, shortened: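 Nucleotide exchange uses 100 nM EPAC1, 250 nM RAP1B-BODIPY-GDP and 50 uM GDP, with compounds in a concentration-titration series. After 5 min at room temperature, fluorescence (480 nm ex/540 nm em) is read every 5 min for 30 min. Data are normalized to control ATA and DMSO.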
# [25] = target: Rap guanine nucleotide exchange factor 3 (Homo sapiens) (UniProt O95398); test: Confirmatory qHTS for agonist of cAMP-regulated guanine nucleotide exchange factor 3 (EPAC1) (AID 1645881);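 note: EPAC1 catalysed release of BODIPY-GDP from Rap1B seen as fluorescence loss; nearly all actives have a fitted effect of over 75% in size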
# [26] = target: Rap guanine nucleotide exchange factor 4 (Homo sapiens) (UniProt Q8WZA2); test: Confirmatory qHTS for agonist of cAMP-regulated guanine nucleotide exchange factor 4 (EPAC2) (AID 1645884);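 note: nucleotide exchange releases bodipy-GDP from Rap1 and this lowers its fluorescence; nearly all actives have a fitted effect of over 65% in size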
# [27] = target: Rap guanine nucleotide exchange factor 4 (Homo sapiens) (UniProt Q8WZA2); test: Confirmatory qHTS for antagonist of cAMP-regulated guanine nucleotide exchange factor 4 (EPAC2) (AID 1645885); note: nearly all actives have a fitted effect of over 25% in size
# [28] = target: Muscarinic acetylcholine receptor M1 (Rattus norvegicus) (UniProt P08482); test: qHTS Assay for Antagonists of Acetylcholine Muscarinic M1 Receptor: Kinetic Measurement of Intracellular Calcium Response (AID 943);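 note: Fluo-4 calcium signal as peak divided by basal fluorescence over 4 min; nearly all actives have a fitted effect of over 75% in size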
# Procedure, shortened: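 Rat M1-CHO cells, 2000/well, overnight → Fluo-4 no-wash dye with probenecid, 1 h 37C → compound 10 min, room temp → basal read 6 s → carbachol EC80 (100 nM) → 4 min kinetic read; peak/basal.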
# [29] = target: Ubiquitin carboxyl-terminal hydrolase 1 (Homo sapiens) (UniProt O94782); test: Inhibitors of USP1/UAF1: Pilot qHTS (AID 504865);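 note: rhodamine fluorescence freed from ubiquitin-rhodamine substrate followed over time; top concentration of the series differs between compounds; nearly all actives have a fitted effect of over 35% in size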
# Procedure, shortened: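 Enzyme-free wells gave the negative control, while test wells held 1nM USP1/UAF1 preincubated with compound for 15 min at room temperature. Ub-Rho at 150nM final started the reaction, and fluorescence at 480/540 nm was recorded kinetically.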
# [30] = measured here: cell count channel max response
# [31] = measured here: lipid channel max response
smiles,measurement,setting,value
S=C(S)O[C@@H]1C[C@@H]2C[C@H]1[C@@H]1CCC[C@H]21,"activity change, negative = inhibition",[1],6.71% (inactive)
same,Potency,[2],inactive
same,"activity change, negative = inhibition",[3],-4.29% (inactive)
same,"activity, negative = inhibition",[4],-20.1% (inactive)
same,Potency,[5],> 46 µM (inactive)
same,Potency,[6],> 46 µM (inactive)
same,Potency,[7],inactive
same,Potency,[8],inactive
same,outcome,[9],inactive
same,Potency,[10],3.98 µM (active)
same,Potency,[11],3.98 µM (active)
same,Potency,[12],inactive
same,Potency,[13],inactive
same,Potency,[14],inactive
same,Potency,[15],inactive
same,Potency,[16],inactive
same,outcome,[17],inactive
same,outcome,[18],inactive
same,outcome,[19],inactive
same,"activity change, negative = inhibition",[20],-0.164% (inactive)
same,max response,[20]; [30],8.79%
same,max response,[20]; [31],9.53%
same,Potency,[21],inactive
same,Potency,[22],inactive
same,Potency,[23],inactive
same,Potency,[24],inactive
same,outcome,[25],inactive
same,outcome,[26],inactive
same,Potency,[27],inactive
COC(=O)CNC(=O)C(=O)OC,"activity change, negative = inhibition",[22],11.4% [at 6.83 µM] (inactive)
same,"activity change, negative = inhibition",[23],-16.2% [at 3.88 µM] (inactive)
C[C@@](N)(C(=O)O)c1ccc(C(=O)O)cc1,"activity change, negative = inhibition",[1],2.6% (inactive)
same,Potency,[2],inactive
same,"activity change, negative = inhibition",[3],6.09% (inactive)
same,"activity, negative = inhibition",[4],4.5% (inactive)
same,Potency,[5],> 46 µM (inactive)
same,Potency,[6],> 46 µM (inactive)
same,Potency,[7],inactive
same,Potency,[8],inactive
same,outcome,[9],inactive
same,Potency,[13],inactive
same,Potency,[14],inactive
same,Potency,[28],inactive
same,Potency,[15],inactive
same,Potency,[16],inactive
same,outcome,[17],inactive
same,outcome,[19],inactive
same,"activity change, negative = inhibition",[20],-1.38% (inactive) and 3.86% (inactive)
same,max response,[20]; [30],-12.7% and -2.32%
same,max response,[20]; [31],-13.1% and 2.03%
same,Potency,[29],inactive
same,Potency,[21],inactive
same,Potency,[22],inactive
same,Potency,[23],inactive
